Bioassay records from PubChem BioAssay.
Compounds with a hit are over-represented: about 2.4% of the library has one in this group of screens.
CHO-K1 Ca antag: M1 antagonist counterscreen hit in parental CHO-K1 cells; AID 602250; 360,000 tested, 0.6% active; inhibition, % at 3 µM; ATP-induced calcium, Fluo-8 fluorescence;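 active = inhibition above a per-plate cutoff, the plate's mean sample inhibition plus 3 SD, cut at about 24% in these data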;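 also: 0% = DMSO plus EC80 ATP and 100% = DMSO alone without ATP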
M1 ag parental: nonselective activator or artifact in parental CHO-K1 cells; Fluo-8 calcium fluorescence; scaled to maximal ATP response, vehicle zero; activation, % at 3 µM; 360,000 tested, 0.48% active; AID 602248; in the data active = activation above about 15%;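 also: untransfected CHO-K1 host cells lacking M1 receptor as counterscreen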
M1 ag: agonists of human M1 muscarinic receptor; 360,000 tested, 0.33% active; AID 588814; P11229; activation, % at 3 µM; CHO-K1 hM1, Fluo-8 calcium fluorescence, agonist mode; 0% DMSO, 100% acetylcholine EC100;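 active = activation above the run's mean compound activation plus 3 SD, cut at about 16% in these data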;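 also: peak over basal fluorescence ratio within a 140 s kinetic read after compound addition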
Target sequence (P11229 whole entry, looked up): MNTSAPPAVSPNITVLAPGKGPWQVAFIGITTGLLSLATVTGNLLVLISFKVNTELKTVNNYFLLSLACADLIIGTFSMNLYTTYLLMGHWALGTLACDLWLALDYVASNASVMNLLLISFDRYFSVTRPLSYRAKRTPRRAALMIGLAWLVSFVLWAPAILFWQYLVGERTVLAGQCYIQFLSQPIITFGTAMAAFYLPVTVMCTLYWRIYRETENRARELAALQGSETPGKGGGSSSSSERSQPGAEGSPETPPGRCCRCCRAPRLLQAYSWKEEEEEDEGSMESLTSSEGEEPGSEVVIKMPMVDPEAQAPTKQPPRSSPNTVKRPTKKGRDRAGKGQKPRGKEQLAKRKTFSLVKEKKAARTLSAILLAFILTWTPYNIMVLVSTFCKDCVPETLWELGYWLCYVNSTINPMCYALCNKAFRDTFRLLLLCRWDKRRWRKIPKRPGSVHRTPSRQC
M1 PAM parental: nonselective activator or artifact in parental CHO-K1 calcium assay; AID 602247; ATP EC20, Fluo-8 calcium fluorescence; 0% at ATP EC20, 100% at ATP max; activation, % at 3 µM; 360,000 tested, 0.02% active;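 active = activation above the run cutoff, the mean activation of all test compounds plus 3 SD, cut at about 40% in these data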;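 also: peak over basal fluorescence ratio in a 140 s read after ATP addition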
CHRM1 PAM: potentiates human M1 receptor response to acetylcholine; AID 588819; P11229; 360,000 tested, 0.088% active; CHO-K1 hM1, Fluo-8 calcium fluorescence, ACh EC20; 0% = ACh EC20, 100% = maximal ACh; activation, % at 3 µM; in the data active = activation above about 19%, passing the limit was not always enough
CHRM1 antagonist: antagonists of human M1 muscarinic receptor. inhibition, % at 3 µM. CHO-K1 hM1, Fluo-8 calcium fluorescence, ACh EC80 antagonist. 360,000 tested, 1.3% active. AID 588852. P11229;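 active = percent inhibition above its own plate's cutoff, namely the mean of that plate's compound wells plus 3 SD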;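 also: peak over basal fluorescence ratio during 140 s after agonist addition; 0% = ACh EC80 plus DMSO and 100% = DMSO alone without agonist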
Active calls of the source: *.

SMILES	CHO-K1 Ca antag	M1 ag parental	M1 ag	M1 PAM parental	CHRM1 PAM	CHRM1 antagonist
Cc1ccc(CN(C)C(=O)COC(=O)CSc2cc(C)c3ccccc3n2)cc1	-7	-1	-2	-4	4	-5
O=[N+]([O-])c1cccc(OCCCN2CCC(Cc3ccccc3)CC2)c1	-8	1	-8	8	-30	77*
Clc1cccc(CN2CCC(Cc3ccccc3)CC2)c1	-32	2	-10	17	-16	11
CCC(C)c1ccccc1NC(=O)Cc1coc2cc3c(cc12)CCC3 (stereo not given)	0	0	-7	10	-3	0
CCCNC(=O)Cn1c(=O)/c(=C/c2ccc(-c3ccc([N+](=O)[O-])cc3)o2)s/c1=C\C(=O)C(C)(C)C	31*	32*	74*	1	-18	65*
Cc1ccc(C(=O)Nc2ccccc2N2CCN(C(=O)C(C)C)CC2)cc1C	29*	1	-1	-27	-1	11
O=C(CN1CCN(C(c2ccccc2)c2ccccc2)CC1)N1CCN(c2ccccc2)CC1	1	0	-10	2	-24	81*
COc1cccc(CNCCc2c[nH]c3ccccc23)c1OCc1ccccc1	12	21*	6	5	-6	19
CCOc1ccc(CN2CCN(c3ncnc4scc(-c5ccccc5)c34)CC2)cc1	-9	0	22*	1	-6	9
COc1ccc(NC(=O)CSc2ccccn2)cc1OC	-3	0	0	16	7	-5
COc1ccc(C(=O)Nc2cccc(C)c2)cc1S(=O)(=O)N1CCOCC1	-17	2	-5	8	4	-3
Cc1ccc(S(=O)(=O)N2CCOCC2)cc1C(=O)OCC(=O)NC1CCS(=O)(=O)C1 (stereo not given)	-9	0	-2	10	-1	4
Cc1cc(C)c(S(N)(=O)=O)c(C)c1N(C)S(=O)(=O)c1ccc(Cl)cc1	16	1	0	-20	-13	40*
Fc1ccc(-n2cc(-c3ccccc3)c3c(N4CCOCC4)ncnc32)cc1	-5	5	-2	-4	-10	33*
CC(=O)c1cccc(NC(=O)c2cccc3c(-c4cccc(C(N)=O)c4)coc23)c1	1	11	5	3	-13	20
CNS(=O)(=O)c1ccc(CNC[C@H]2O[C@@H](n3cnc4c(=O)[nH]c(N)nc43)[C@H](O)[C@@H]2O)cc1	-14	0	-4	16	0	-11
Cc1cc(S(=O)(=O)N2CCN(c3ccccc3F)CC2)ccc1-n1cnnn1	1	18*	-3	8	-1	-1
COc1cc(/C=C(\C#N)c2nc3ccc(C)cc3[nH]2)c([N+](=O)[O-])cc1OC	-9	0	13	19	4	-29
O=C(c1cccc(S(=O)(=O)N2CCOCC2)c1)N1CCN(C/C=C/c2ccccc2)CC1	4	1	-8	-16	-27	98*
COc1ccc(COc2cc(-c3cccc(OC)c3)nc3ccc(NC(=O)c4ccc(C)cc4)cc23)cc1	-6	3	-2	8	-6	14
O=C(Nc1cccc(/C=C/c2ccccn2)c1)c1ccc(-n2cncn2)c([N+](=O)[O-])c1	7	10	1	-15	-8	20*
COc1cc(NC(=O)C/C(C)=N/NC(=O)C(=O)NC2CCCCC2)c(OC)cc1Cl	3	-1	-3	-13	3	-8
COc1ccc(OC)c(C2(O)CSC(=Nc3cccnc3)N2Cc2ccco2)c1 (stereo not given)	-6	2	-2	7	2	1
COc1ccc(C(=O)NC(=S)NNC(=O)[C@H]2C[C@@H]2c2ccccc2)cc1OC	12	3	19*	-12	11	-13
CC(Oc1cccc(Cl)c1)C(=O)Nc1ccc(S(=O)(=O)NC2=NCCCCC2)cc1 (stereo not given)	-8	12	12	3	7	-8
SMILES	CHO-K1 Ca antag	M1 ag parental	M1 ag	M1 PAM parental	CHRM1 PAM	CHRM1 antagonist
CC(Sc1nc2ccccc2[nH]1)C(=O)Nc1ccccc1F (stereo not given)	-16	4	-4	22	8	-4
O=C(c1ccco1)N(CCC(c1ccccc1)c1ccco1)Cc1ccc(F)cc1 (stereo not given)	-8	1	-3	1	2	1
c1ccc(Cc2noc(CN3CCN(Cc4ccc5c(c4)OCO5)CC3)n2)cc1	-2	0	-14	4	-8	4
Nc1ccc2nc3n(c(=O)c2c1)CCC3	26*	0	3	-5	6	-2
Cc1ccc(C(C)C)c(OCCCn2ccnc2C)c1	-10	1	-9	12	-30	100*
C/C(=N\Nc1cc(C)nc(NCc2ccccc2)n1)c1ccc([N+](=O)[O-])cc1	-2	0	-7	11	-15	38*
Fc1ccccc1-c1csc(=Nc2cccnc2)n1CC1CCCO1 (stereo not given)	3	4	-8	-8	-8	9
COc1ccc(CCNC(=O)CCC(=O)NC2CCCC(C)C2C)cc1OC (stereo not given)	29*	-1	-3	6	6	-11
O=C(NCCCc1ccccc1)C1CCN(c2nnc(-n3cccc3)s2)CC1	6	0	-8	5	-1	-3
CC(Sc1nc(N)cc(=O)[nH]1)C(=O)Nc1ccc(N2CCOCC2)cc1 (stereo not given)	-12	1	-4	31	10	-22
CC(C(=O)NCC1(c2ccccc2)CCCC1)N1CCCC1 (stereo not given)	3	1	-9	0	-22	97*
O=C(NCCc1ccc(Cl)cc1)c1cccc(NC2=NC3CS(=O)(=O)CC3S2)c1 (stereo not given)	-1	1	-4	12	-1	3
COc1ccc(S(=O)(=O)NCC(=O)N(CC(=O)NCc2ccccc2)Cc2ccco2)cc1	-5	1	-5	-9	13	-18
Cc1ccccc1NC(=O)Cc1nc(COC(=O)c2ccc(S(C)(=O)=O)c([N+](=O)[O-])c2)cs1	5	4	-5	-10	-26	34*
CC(C)C(NC(=O)c1ccccc1)C(=O)N1CCN(C/C=C/c2ccccc2)CC1 (stereo not given)	-15	0	-3	6	-6	5
CCN(CC)C(=O)C1=C(C)N(Cc2ccc(F)cc2)C(=O)C(CC(=O)NCC2CCCCC2)C1 (stereo not given)	-19	-1	-7	12	8	-13
CCCCOc1ccc(C2=CSC3=NCCN23)cc1[N+](=O)[O-]	1	0	-9	7	-28	59*
O=C(NCc1cccs1)c1nc(-c2cccs2)no1	10	0	-7	-5	2	-1
COc1ccccc1C(=O)NCCC(=O)NC1CCCC(C)C1C (stereo not given)	-12	4	-2	20	6	-7
CCc1ccc(N=Nc2ccc(O)c3[nH]cnc23)cc1	18	13	14	-15	-15	40*
